Bioassay records from PubChem.
Rows were chosen to be rich in hits. Some 0.89% of all compounds tested hit in one or more screens of this group.
Eya2 phos inh – inhibitors of human Eya2 phosphatase activity; O00167; recombinant Eya2, OMFP fluorescence dephosphorylation (OMFP is methylfluorescein phosphate); Potency, µM (top dose mostly 76.9 µM), most hits filed as inhibitors; hit rate 0.006% among 330,000
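Eya2 (0.2 uM) preincubated 10 min at ambient with compound, then OMFP substrate added at 50 uM; 10 min reaction in 50 mM HEPES pH 7.5, 50 mM NaCl, 5 uM MgCl2, 0.05% BSA, 1 mM DTT. Fluorescence read at Ex 485/Em 525 nm.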
MBNL1-CUG inh – MBNL1-poly(CUG) RNA binding inhibition; Q9NR56; TR-FRET MBNL1-His/biotin-(CUG)12 binding, 665/545 ratio; Potency, µM (series often up to 57.5 µM), hits mostly inhibitors; hit rate 0.036% among 280,000; active = well fitted inhibition curve with a large enough effect in the signal ratio, with a control signal flat, not every such curve was filed as active; inconclusive = small, poorly fitted or top-dose-only effect, or effect the other way, or a change in a side signal; inactive = no such curve, though single readings can be large or run the other way; the % refers to the signal ratio
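Inhibition of protein-RNA binding appears as loss of TR-FRET between terbium anti-His antibody on MBNL1-His and streptavidin-XL665 on biotin-(CUG)12. Activity is normalized to buffer-only and uninhibited-complex controls.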
CtBP-E1A blk – CtBP/E1A binding inhibition | AlphaScreen GST-E1A/His-CtBP binding, 1536-well; hits give low values | activity change, % (concentration not given with the values) | hit rate 0.49% among 340,000; in the data active = activity change below about -65%; inconclusive = mostly about -30% to -63%
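GST-E1A and His-tagged CtBP (125 nM each as 5X stock) were preincubated with pin-transferred compound for 2 h at 37 °C in the dark, then glutathione donor and nickel acceptor beads were added for 1 h before AlphaScreen reading.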
CBFb RUNX1 block – blocks binding between human CBF-beta and RUNX1 | 230,000 tested, under 10 active | AlphaScreen CBFb-His/RUNX1-biotin binding, biochemical | Q01196+Q13951 | Potency, µM (series often up to 59.8 µM), actives largely listed as inhibitors
Target sequence (Q01196 whole entry, looked up): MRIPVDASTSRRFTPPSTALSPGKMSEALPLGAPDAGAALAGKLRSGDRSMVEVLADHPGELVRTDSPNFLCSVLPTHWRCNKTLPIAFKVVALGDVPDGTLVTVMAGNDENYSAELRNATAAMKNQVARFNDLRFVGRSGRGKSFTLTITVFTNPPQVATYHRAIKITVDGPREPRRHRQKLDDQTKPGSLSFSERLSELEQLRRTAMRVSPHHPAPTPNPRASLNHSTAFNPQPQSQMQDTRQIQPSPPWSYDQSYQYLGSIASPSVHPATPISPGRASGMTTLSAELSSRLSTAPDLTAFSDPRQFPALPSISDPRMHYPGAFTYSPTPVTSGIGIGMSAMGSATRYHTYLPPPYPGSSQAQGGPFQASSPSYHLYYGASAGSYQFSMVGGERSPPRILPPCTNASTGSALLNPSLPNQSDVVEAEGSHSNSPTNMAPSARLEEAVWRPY
Target sequence (Q13951 whole entry, looked up): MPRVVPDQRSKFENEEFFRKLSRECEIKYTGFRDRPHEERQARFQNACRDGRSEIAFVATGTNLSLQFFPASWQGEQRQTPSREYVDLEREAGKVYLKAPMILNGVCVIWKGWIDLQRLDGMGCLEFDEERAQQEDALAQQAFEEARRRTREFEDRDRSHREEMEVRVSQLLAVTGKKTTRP
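Inhibition was taken as any reduction in AlphaScreen signal from the CBF-beta–RUNX1 pair (His and biotin tags, 30 nM each), measured after compound (15 min) and bead (90 min) incubations at room temperature.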
Six1-Eya2 inh – Six1/Eya2 interaction inhibition | Q15475+O00167 | AlphaScreen GST-Six1/His-Eya2 binding, biochemical; hits give low values | activity change, % (test concentration not listed) | hit rate 0.56% among 360,000 | AID 651725; in the data active = activity change below about -65%; inconclusive = mostly about -30% to -63%
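GST-Six1 + His-Eya2 (5X stock: 250/500 nM); Tris pH 8.0, 300 mM NaCl, 0.05% BSA, 0.02% Tween 20; GSH donor/Ni acceptor beads; 1 h 37 °C dark; AlphaScreen readout.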
L3MBTL1 inh – inhibitors of human L3MBTL1. hit rate 0.66% among 230,000. AlphaScreen L3MBTL1–H3K9me1 peptide binding. Q9Y468. Potency, µM (highest dose often 57.1 µM), usual class: inhibitors; note: nearly all actives have a fitted effect of over 60% in size
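First, the protein-peptide complex forms for 30 min at room temperature (L3MBTL1 50 nM, biotinylated H3K9me1 peptide 75 nM). Next, compounds are pin-transferred and incubated 30 min. Finally, AlphaScreen beads are added and read after 30 min.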
Hits are given with their value; i = inactive; ? = inconclusive; nt = not tested or not shown; [ ] = dose if it differs, or a comment. Unless noted, calls come from the whole dose curve; as a rule, active = well fitted curve in the direction sought with a large enough effect; inconclusive = small, poorly fitted or top-dose-only effect, or another doubt; inactive = no such curve, though single readings can be large; an effect the other way counts as inactive or inconclusive.

SMILES	Eya2 phos inh	MBNL1-CUG inh	CtBP-E1A blk	CBFb RUNX1 block	Six1-Eya2 inh	L3MBTL1 inh
COC(=O)[C@@H]1C[C@@]2(O)[C@H](O)[C@H](O)[C@H](O)C[C@H]2N1Cc1c(F)cccc1Cl	nt	nt	nt	i	nt	nt
S=C(NCc1ccccn1)Nc1ccc(Cl)c(Cl)c1	i	i	i	i	i	i
Cc1ccc(CNc2ccc(O)cc2)cc1	i	?	?	i	i	25µM
CCN(CC)S(=O)(=O)c1cccc2cccnc12	i	i	i	i	i	nt
COc1cccc(/C=N/Nc2snc(SC)c2C#N)c1O	i	i[11.5 µM]	-75.7	?	?	i
C/C(=N/Nc1ccc(C(=O)O)cc1)c1ccc2c(c1)Nc1ccccc1S2	nt	nt	i	nt	i	nt
Nc1nnnn1/N=C/c1cc(Br)ccc1O	nt	nt	-93.8	nt	-92.3	nt
O=C(NNc1c2ccccc2nc2ccccc12)c1ccccc1O	i	nt	-72.5	?	?	i
CCOC(=O)c1c(C)[nH]c(-c2csc(N)n2)c1C	i	nt	i	?	i	?
c1ccc2c(c1)SCc1c-2[nH]c2ccccc12	nt	nt	nt	i	nt	nt
O=C(C[n+]1ccccc1)N/N=C/c1cc(Br)cc(Br)c1O	i	i	i	nt	-89	nt
O=C(O)c1ccc(N=Nc2c(O)ccc3ncccc23)cc1	?	?	nt	nt	-94	nt
NCc1csc(Nc2ncccn2)n1	nt	nt	-80.6	nt	-72.5	nt
S=C(NCCc1ccccc1)N/N=C/c1cccc(Cl)c1Cl	i	i	i	i	i	i
COc1cc(N(C)C)ccc1C=c1c2ccccc2n2c1cc(-c1ccccc1)[n+]2C	nt	nt	-79.9	nt	-80.3	nt
O=C(NNc1c2ccccc2nc2ccccc12)c1ccccc1Cl	i	i	i	nt	i	i
CCn1cc(/C=C(\NC(=O)c2ccccc2F)C(=O)NCCCn2ccnc2)c2ccccc21	i	i	i	nt	i	nt
Cc1c(C)c2c(OCC(=O)N3CCC[C@H]3C(=O)O)cc3c(c2oc1=O)CCC(C)(C)O3	i	?	?	nt	-85	i
O=C(Nc1cccc(S(=O)(=O)N2CCOCC2)c1)C1CCCCN1S(=O)(=O)c1ccccc1 (stereo not drawn)	i	nt	?	nt	?	i
CN1CCN(c2ccccc2NC(=O)c2cc3c(s2)-c2ccccc2OC3)CC1	i	?	-79.1	i	i	nt
CCOC(=O)C1OC1C(=O)NC(CC(C)C)C(=O)NCCC(C)C (stereo not drawn)	nt	nt	nt	i	nt	nt
NC(=O)c1sc2nc3c(c(-c4ccco4)c2c1N)CCC3	i	?	i	i	-71	?
N#CC(C#N)=Cc1ccc(OC(=O)c2ccccn2)cc1	i	i	?	nt	-68	25µM
CC(=O)Nc1ccc(S(=O)(=O)Nc2nc3ccccc3nc2Nc2ccc(C(=O)O)c(O)c2)cc1	i	nt	?	nt	?	3.16µM
CC(C)N1CCC(N2CCN(C3CCCC3)CC2CCO)CC1 (stereo not drawn)	i	i	nt	i	i	i
SMILES	Eya2 phos inh	MBNL1-CUG inh	CtBP-E1A blk	CBFb RUNX1 block	Six1-Eya2 inh	L3MBTL1 inh
CCNC(=S)NNC(=O)c1ccccc1Cl	i	nt	i	i	i	i
CN(CC1CCCO1)S(=O)(=O)c1ccc(C(=O)Nc2ccccc2F)cc1 (stereo not drawn)	nt	nt	i	nt	i	nt
Cc1cccc(NC(=O)CCC(=O)N/N=C/c2ccncc2)c1	i	i	i	i	i	i
C=CCN(C(=O)CC(NC(C)=O)c1ccccc1)c1nc(-c2ccc(S(C)(=O)=O)cc2)cs1 (stereo not drawn)	i	i	i	nt	i	nt
Cn1c(NN)nc2sc3c(c2c1=O)CC(C)(C)OC3	i	?	-76.6	i	?	i
CC(Sc1nnc(-c2ccco2)n1C)C(=O)Nc1nccs1 (stereo not drawn)	i	nt	i	nt	i	i
COc1ccc(N(CC(=O)Nc2cc(Cl)ccc2OC)S(=O)(=O)c2c(C)[nH]c(=O)[nH]c2=O)cc1	i	i	-95	nt	-90	nt
NC(=O)c1ccc(Nc2nc(C(N)COCc3ccccc3)cs2)cc1 (stereo not drawn)	nt	nt	i	nt	i	nt
O=C(Cc1ccc(F)cc1)Oc1ccc(C(=S)N2CCCC2)cc1	i	i	i	i	-71.3	i
CCOC(=O)CSc1cccc2cccnc12	i	i	-92	?	-89	i
COc1cc(OC)cc(-c2nnc3n2N=C(c2ccc(OC)c(OC)c2)CS3)c1	nt	nt	nt	i	nt	nt
CC(=O)Nc1ccc(S(=O)(=O)NCCC(=O)Nc2ccc(C)c(F)c2)cc1	i	i	i	nt	i	nt
O=C(O)CCNc1cc(N2CCN(C(=O)c3ccco3)CC2)c2noc3c2c1C(=O)c1ccccc1-3	i	?	-85	nt	-74	nt
CCOC(=O)c1c2ccccc2[n+]([O-])n1CCO	i	nt	i	nt	i	i
C=CCSC1=N/C(=C\c2cc(OCC)c(OC(C)=O)c([N+](=O)[O-])c2)C(=O)S1	i	nt	i	i	i	1.4µM
c1ccc(-c2nc3ccccn3c2NC2CCCC2)nc1	i	i	-67	i	?	?
c1cnc2c(c1)ccc1cccnc12	i	i	-76	i	-90	3.2µM
Cc1ccc(CNC(=O)C2CCN(c3nn4c(=O)cc(C)nc4s3)CC2)cc1	i	i	?	nt	?	nt
COc1cccc(/C=N/NC(=O)CNC(=O)CCc2ccccc2)c1O	i	i	nt	i	-69	i
CCOc1ccccc1/C=N/Nc1ccnc(=O)[nH]1	i	i	i	nt	i	nt
CN(C)c1ccc(C=C2C=CC=C2)cc1	nt	nt	i	nt	-65.8	nt
O=C(NC(=S)N(Cc1ccccc1)Cc1ccccc1)c1ccccc1F	i	i	i	i	i	i
O=C(CN1C(=O)C2CC=CCC2C1=O)NCC1COc2ccccc2O1 (stereo not drawn)	i	i	i	i	i	i
Cc1ccccc1N(CC(=O)N1CCN(Cc2ccccc2)CC1)S(C)(=O)=O	nt	nt	i	nt	i	nt
O=C(C[n+]1ccccc1)N/N=C/c1cc(Br)ccc1F	i	nt	i	nt	i	i
CCCn1c(-c2ccc(F)cc2)nc2c(NCCCN3CCOCC3)nc(C)nc21	nt	nt	nt	i	nt	nt
COc1ccc([N+](=O)[O-])c(OC)c1C(=O)NC(=O)Nc1c(F)cc(F)cc1F	i	?	i	i	i	i
CCOc1ccc(/C=N/Nc2nc(C)cs2)c(O)c1	i	i	?	nt	-68	i
